Only some compounds are listed: those with a hit (about 4.6% of all), similar ones and a draw of the others.
TexasRed fluor: Total Fluorescence Counterscreen for Inhibitors of the Interaction of Thyroid Hormone Receptor and Steroid Receptor Coregulator 2. TRb/SRC2 Texas Red total fluorescence interference. Potency, µM (titrated, usually from 106 µM), inactives show top-dose fluorescence change, negative = quenching. actives 0.29% (n = 280,000); active = well fitted curve in either direction with a large enough effect; inconclusive = small, poorly fitted or top-dose-only effect; note: potency is the fitted concentration of half-maximal effect
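Human TRb ligand-binding domain at 0.6 uM with 20 nM Texas Red SRC2 peptide in Tris buffer containing 1 uM T3 and 5% DMSO, incubated with compound 5 h at ambient temperature. Total fluorescence (555/632 nm) calculated as parallel + 2 × perpendicular.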
Tau fibril FP: qHTS for Inhibitors of Tau Fibril Formation, Fluorescence Polarization; Potency, µM (titrated, usually from 57.7 µM), for the others: at the highest dose activity, negative = inhibition, usual class: inhibitors; Microtubule-associated protein tau (Homo sapiens), P10636; AID 1468, 2008; K18 P301L tau heparin fibrillization, Alexa594 FP, 6 h; actives 0.39% (n = 280,000); note: potency is the fitted concentration of half-maximal effect; nearly all actives have a fitted effect of over 55% in size
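FP of Alexa 594-tau after heparin (20 uM) induction. Substrate: human K18 P301L, 15 uM unlabeled, 0.24 uM labeled. Buffer 100 mM sodium acetate pH 7. 6 hr, 37 C.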
PNC assembly inh: High Content Assay for Compounds that inhibit the Assembly of the Perinucleolar Compartment; activity change (PNC), negative = inhibition, % at 10 µM; PC3M PTB-GFP, PNC prevalence imaging, 16 h; hits give low values; actives 3.1% (n = 140,000);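 active = readout at or below -70, meaning at least 70% loss of cells showing the perinucleolar compartment, a nuclear body marking cancer cells; inconclusive = readout between -30 and a set limit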;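 note: plate controls were DMSO wells for no effect and camptothecin positive control wells for full effect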
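Compounds are pinned in duplicate onto adhered PC3M cells stably expressing GFP-tagged PTB and incubated 16 h at 37 C. Cells are then fixed, nuclei stained with Hoechst, and PNC-positive cells counted.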
Tau fibril ThT: qHTS for Inhibitors of Tau Fibril Formation, Thioflavin T Binding. Microtubule-associated protein tau (Homo sapiens), P10636. recombinant tau K18 P301L, heparin-induced fibrillization, ThT fluorescence. Potency, µM (doses to about 57.4 µM), without a hit: top-dose activity, negative = inhibition, hits mostly inhibitors. actives 2.1% (n = 270,000). AID 1460, 2008; note: potency is the fitted concentration of half-maximal effect; nearly all actives have a fitted effect of over 55% in size
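ThT emission at 510 nm, taken 1 hr after adding 30 uM dye, quantifies aggregates formed when 20 uM heparin acts on human tau K18 P301L for 6 hr at 37 C.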
Tau fluor cs: Counterscreen qHTS for Inhibitors of Tau Fibril Formation, Fluorescence Polarization | actives 0.93% (n = 280,000) | Potency, µM (series often up to 57.7 µM), for inactives: top-dose activity change, negative = decrease | AID 1463, 2008 | tau K18 P301L Alexa594 fluorescence, heparin fibrillization; note: potency is the fitted concentration of half-maximal effect; nearly all actives have a fitted effect of over 55% in size
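Human tau K18 P301L (15 uM unlabeled, 0.24 uM Alexa 594-labeled) in 100 mM sodium acetate pH 7 with 20 uM heparin, 6 hr at 37 C. ThT 30 uM added, 1 hr ambient; Alexa 594 FP and total fluorescence read at 555/632 nm.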
TRb SRC2 PPI: qHTS for Inhibitors of the Interaction of Thyroid Hormone Receptor and Steroid Receptor Coregulator 2; actives 0.065% (n = 280,000); Potency, µM (doses to about 106 µM), for inactives: top-dose activity change, negative = inhibition, most hits filed as inhibitors; Thyroid hormone receptor beta (Homo sapiens), P10828; TRbeta-SRC2 peptide binding, fluorescence polarization; receptor liganded with 1 µM T3; AID 1469, 2008;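 note: potency is the fitted concentration of half-maximal effect; plate controls were bound peptide for no effect and peptide without receptor for full effect; nearly all actives have a fitted effect of over 50% in size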
Target sequence (P10828 whole entry, looked up): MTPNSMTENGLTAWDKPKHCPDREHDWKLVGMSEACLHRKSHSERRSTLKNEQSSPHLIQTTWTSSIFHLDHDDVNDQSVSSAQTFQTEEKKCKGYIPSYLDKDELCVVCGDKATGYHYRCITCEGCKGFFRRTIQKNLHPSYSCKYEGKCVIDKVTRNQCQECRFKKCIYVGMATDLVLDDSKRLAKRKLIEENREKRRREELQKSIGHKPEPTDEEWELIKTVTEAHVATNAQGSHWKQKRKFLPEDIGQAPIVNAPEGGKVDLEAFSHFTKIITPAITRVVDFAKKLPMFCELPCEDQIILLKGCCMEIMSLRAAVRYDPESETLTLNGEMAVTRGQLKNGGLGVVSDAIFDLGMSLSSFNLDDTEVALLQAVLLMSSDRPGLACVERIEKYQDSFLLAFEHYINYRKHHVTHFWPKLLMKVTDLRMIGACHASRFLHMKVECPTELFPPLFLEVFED
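Fluorescence polarization of 20 nM Texas Red SRC2 peptide (20-aa NR interaction domain) bound to 0.6 uM human TRb ligand-binding domain, with 1 uM T3, after 5 hr at ambient temperature; inhibition seen as decreased polarization.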
Starred values were filed as active, the others as inactive; ? = inconclusive; . = no result given; [ ] = dose if it differs, or a comment. Unless noted, calls come from the whole dose curve; as a rule, active = well fitted curve in the direction sought with a large enough effect; inconclusive = small, poorly fitted or top-dose-only effect, or another doubt; inactive = no such curve, though single readings can be large; an effect the other way counts as inactive or inconclusive. Unless noted, % is set by controls: 0 for no effect and ±100 for the full control effect.

SMILES | TexasRed fluor | Tau fibril FP | PNC assembly inh | Tau fibril ThT | Tau fluor cs | TRb SRC2 PPI
COc1ccc(C(CC(=O)O)NC(=O)c2cccs2)cc1 (stereo not given) | -2.0% | 7.1% | -84.6* | 4.5% | 5.9% | 2.4%
CCc1ccccc1NS(=O)(=O)c1ccc(-c2coc(C)n2)cc1 | 11.2µM*[quencher] | 3.3% | . | 10.9% | -1.3% | -19.6%
COc1cccc(CN2CCN(Cc3ccc(O)c(OC)c3)CC2CCO)c1 (stereo not given) | -1.3% | 0.9% | . | -17.9% | -12.4% | -6.9%
N#C[C@@H]1[C@@H]2C(=O)N(c3ccc4c(c3)OCCO4)C(=O)[C@@H]2C2c3ccccc3C=CN21 (stereo not given in full) | -4.8% | 2.6% | -100.0* | ? | -17.6% | -3.8%
CCCc1nnc(N2C(=O)c3cccc4cccc(c34)C2=O)s1 | -2.1% | 2.9% | 20.7 | -5.5% | -6.2% | 3.5%
CS(=O)(=O)c1ccc2nnn(OCC(=O)Nc3ccc(Br)cc3Br)c2c1 | -0.4% | 6.6% | . | -12.9% | -6.0% | -3.8%
O=C(O)/C=C\C(=O)Nc1ccccc1F | -1.9% | -0.3% | -119.3* | -8.8% | -8.7% | -7.4%
CCCOC(=O)CSC1=C(C#N)C(c2ccccc2OC)C(C#N)C(=O)N1 (stereo not given) | -4.1% | 1.3% | -97.4* | -17.0% | -20.8% | 2.5%
CCN1CCN(Cc2nc3cc(NC(=O)c4cccc([N+](=O)[O-])c4)ccc3n2CC)CC1 | 2.82µM*[quencher] | 2.3% | . | -12.3% | -12.5% | -26.2%
CS(=O)(=O)NCCCNc1c(Cl)cccc1[N+](=O)[O-] | 0.1% | -3.3% | ? | -15.7% | -6.7% | -0.2%
Cc1ccc(S(=O)(=O)CC(N)=O)cc1 | -0.8% | 2.5% | 18.9 | 5.7% | -2.4% | -3.6%
N=c1c(-c2nc3ccccc3[nH]2)cc(C(=O)c2cccs2)nn1-c1ccccc1 | 0.0% | -3.9% | -25.8 | -2.3% | -3.9% | -6.3%
CC(C)C(=O)c1cc2c(cc1NC(=O)c1ccccc1)OCCO2 | -2.7% | -7.3% | 14.6 | 4.4% | -26.0% | -3.3%
CCc1ccc(-c2nc(CN3CCC(C(=O)NCc4ccc(F)cc4)CC3)c(C)o2)cc1 | -0.2% | 1.9% | -2.4 | -12.1% | -12.7% | -19.5%
CNS(=O)(=O)c1cn(CC(=O)N2CCN(c3ccc(C(C)=O)cc3)CC2)cc1S(=O)(=O)NC | -2.1% | 1.0% | . | -6.4% | -4.3% | -2.3%
CCCSc1nnc(NC(=O)Nc2ccc(F)cc2)s1 | -2.7% | -7.4% | -82.5* | -7.5% | -29.7% | -6.9%
CCN(c1ccccc1)S(=O)(=O)c1nnc(NC(=O)C2CCCCC2)s1 | 5.4% | 5.8% | . | 3.55µM* | -22.0% | -2.3%
Cc1[nH]n(-c2ccccc2)c(=O)c1C=Nc1ccc(S(N)(=O)=O)cc1 | -1.0% | -4.9% | . | . | -3.9% | -4.6%
COC(=O)CN(CCc1ccccc1)S(=O)(=O)c1ccc(OC)c(OC)c1 | 1.1% | -0.8% | -11.0 | 1.0% | -6.7% | -5.4%
CCc1cccc(NC(=O)Cn2c(=O)ccc3cc(S(=O)(=O)N4CCC(C)CC4)ccc32)c1 | 1.6% | ? | . | 13.1% | -24.6% | -10.3%
O=C(O)c1cccc(Cn2c(Cl)c(/C=N/NC(=O)c3cc4ccccc4cc3O)sc2=O)c1 | -6.5% | ? | . | 20µM* | ? | 14.6%
N#C/C(=N\Nc1cccc([N+](=O)[O-])c1)C(=O)c1ccc(Br)cc1 | -10.0% | 13.7% | . | 10µM* | ? | -1.6%
COc1ccc(N(Cc2cc3ccc(C)cc3[nH]c2=O)C(=O)c2ccco2)cc1 | -4.1% | -8.2% | -84.0* | -1.8% | 6.0% | 6.0%

Screening results (PubChem BioAssay)
